Compounds with a hit are over-represented: about 4.7% of the library has one in this group of screens.
HSF1 activator – HSF-1 activators, primary screen, NIH3T3-HGL cells, MG132 stress, luminescence, single point; activation, % at 9 µM; NIH3T3-HGL HSF-1 luciferase reporter, 8 h; 100% = twice DMSO control signal; actives 1.7% (n = 300,000);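 active = mean replicate activation of at least 50% with a set share of replicates each reaching 50%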
LMP1 NFkB inh – EBV LMP1-driven NF-kappaB luciferase reporter inhibitors, primary screen, cell-based, luminescence, single point; actives 0.69% (n = 350,000); LMP1-induced NF-kappaB luciferase reporter cells; inhibition, % at 12.5 µM; in the data active = inhibition above about 41%
HSF1 inh – HSF1 inhibitors in luciferase reporter cells, primary screen, cell-based, NIH3T3, luminescence; activity change, negative = inhibition, % at 7.5 µM (by protocol); NIH3T3-HGL HSE-luciferase, MG132-induced, luminescence 8 h; active compounds read low; actives 0.77% (n = 300,000);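 active = more than half of replicate wells show activity change below -50%, luminescence cut by over half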;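 note: luciferase reports HSF-1 transcriptional activity via heat shock element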
TROY signal inh – inhibitors of TROY-driven NF-kB signaling, primary screen, Q293 LMP1-TROYcd cells, NF-kB luciferase, uHTS | inhibition, % at 10 µM | AID 1347056, 2019 | actives 0.98% (n = 360,000) | Q293 LMP1-TROYcd NF-kB luciferase reporter, 4 h;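 active = compounds whose plate-normalised and pattern-corrected inhibition of the luciferase reporter signal at the single screening dose is 50% or more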
TWEAK-Fn14 inh – inhibitors of TWEAK-Fn14 signaling, primary screen, luciferase reporter cells, uHTS; TWEAK-stimulated Fn14 reporter cells, luciferase luminescence, 8 h; inhibition, % at 10 µM; actives 2% (n = 360,000); in the data active = inhibition above about 50%
HSP90 inh – HSP90 inhibitors, primary screen, cell lysate, luminescence. Heat shock protein HSP 90 (rabbit reticulocyte lysate; luciferase refolding). Rabbit reticulocyte lysate, luciferase refolding luminescence, 3 h. inhibition, % at 5.6 µM. actives 0.91% (n = 290,000). AID 1789, 2009;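 active = inhibition above the screen-wide mean plus 3 SD, computed separately per campaign, cut at about 16% in these data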;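 note: inhibitors lower the luminescence because luciferase stays unfolded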
Large screens that a line does not name were inactive.

CCC(NC(=S)NCc1ccccc1)C(=O)O (stereo not given)	HSF1 inh -60
O=C(/C=C/Nc1cccc(F)c1)c1ccco1	none
CC(C)Oc1cccc(C(=O)Nc2nnc([C@@H]3C[C@H](O)[C@@H](CO)O3)s2)c1	none (no result: HSF1 activator, LMP1 NFkB inh, HSF1 inh, HSP90 inh)
Cc1cccc(CNC(=O)C2CCC(=O)N(CC3CCCCC3)C2)c1 (stereo not given)	none (no result: HSF1 activator, HSF1 inh, HSP90 inh)
O=C(NC(=S)NCCC1=CCCCC1)c1ccco1	HSF1 activator 62
Cc1ncc([N+](=O)[O-])n1CC(=O)NCCc1ccccc1	HSF1 inh -62
Cc1oc(S(=O)(=O)N(C)C)cc1C(=O)Nc1ccc(Cl)cc1	HSF1 activator 55
COc1cc(/C=N/OCC(=O)Nc2cc(C)cc(C)c2)ccc1OCc1ccc(Cl)cc1	HSF1 activator 71
O=c1[nH]c(CSc2ncc(C(F)(F)F)cc2Cl)nc2ccccc12	HSF1 activator 63
NC(=O)c1ccsc1NC(=O)COC(=O)Cc1cccc2ccccc12	TROY signal inh 61, TWEAK-Fn14 inh 55
OC(CNCc1ccccc1)c1ccccc1 (stereo not given)	none
COc1ccc(/C=C/C(=O)NCCCc2ccccc2)cc1	HSF1 activator 62
NNC(=O)c1ccc2nc(-c3ccc(Br)cc3)cn2c1	none
C/C(CC(=O)Nc1cccc2c1CCCC2)=N\NC(=O)COc1ccccc1	HSF1 activator 61
O=C(/C=C/c1ccc(Cl)cc1Cl)NC(=S)Nc1ccc(CN2CCOCC2)cc1	none
COCCN(Cc1ccc(C)cc1)C(=O)[C@H]1O[C@@H](n2ccc(=O)[nH]c2=O)[C@H](O)[C@@H]1O	none (no result: HSF1 activator, LMP1 NFkB inh, HSF1 inh, HSP90 inh)
OC[C@H]1O[C@@H](c2nc(-c3ccc4[nH]ccc4c3)no2)[C@H](O)[C@@H](O)[C@H]1O	none (no result: HSF1 activator, LMP1 NFkB inh, HSF1 inh, HSP90 inh)
Cc1occc1C(=O)N/N=C/C=C/c1ccc(N(C)C)cc1	none
Cc1noc(C)c1-c1ccc(C(=O)NC2CCCCC2)c2occc12	none (no result: HSF1 activator, LMP1 NFkB inh, HSF1 inh, HSP90 inh)
COCCNC(=S)N(CCc1c(C)[nH]c2ccc(F)cc12)Cc1ccco1	HSF1 activator 53.4
CC(=O)Nc1cc[n+](C(C)C(=O)c2ccccc2)cc1 (stereo not given)	HSF1 inh -68
CCOC(=O)c1c(NC(C)=O)sc2c(O)c(CN3CCN(CC)CC3)ccc12	HSF1 activator 112
O=C1NC(=Nc2ccccc2Cl)S/C1=C\c1cccc([N+](=O)[O-])c1	TROY signal inh 70
O=C(CSc1nc2ccccc2c(=O)n1NC(=O)Cc1ccccc1)NCc1ccccc1	none
CCCc1cc(=O)oc2c3c(cc(OCC(=O)N[C@@H](C)C(=O)O)c12)OC(C)(C)CC3	HSF1 activator 67
O=[N+]([O-])c1ccc(C[n+]2cccc3c4ccccc4ccc32)cc1	none
C=CCOc1ccccc1CNCCCN1CCOCC1	none
O=c1[nH]c(-c2ccccn2)nc2sc(-c3ccccc3)cc12	HSF1 activator inconclusive, TWEAK-Fn14 inh 100
COc1ccccc1N1CCN(C(CNS(=O)(=O)c2ccccc2)c2ccccc2)CC1 (stereo not given)	HSF1 activator 57
Cc1ccccc1CNC(=O)/C=C\C(=O)O	TROY signal inh 75
COCCn1c(SCC(=O)NCCc2ccccc2)nnc1-c1ccco1	HSF1 activator 55
O=C1c2ccccc2C(c2nnnn2-c2ccc3c(c2)OCCO3)N1CCCn1ccnc1 (stereo not given)	none (no result: HSF1 activator, LMP1 NFkB inh, HSF1 inh, HSP90 inh)
O=C(CCS(=O)(=O)c1ccccc1)Nc1nccs1	LMP1 NFkB inh 83.8
ClC(Cl)(c1nnnn1-c1ccccc1)c1nnnn1-c1ccccc1	TROY signal inh 59 (no result: HSF1 activator, HSF1 inh)
O=c1c2cccc3c2c(nn1CN1CCOCC1)-c1ccccc1-3	none
CCOC(=O)[C@]12CCCC=C1N(Cc1cccc3ccccc13)C(=O)[C@H](CC(=O)NCc1cccs1)C2	none (no result: HSF1 activator, LMP1 NFkB inh, HSF1 inh, HSP90 inh)
CC(=NNC(=S)N1CC2CCC(CC2)C1)c1cccc(C)n1	LMP1 NFkB inh 79 (no result: HSP90 inh)
O=C(NCc1ccccc1)c1cc(C2COCCN2C(=O)c2cccs2)on1 (stereo not given)	none (no result: HSF1 activator, LMP1 NFkB inh, HSF1 inh, HSP90 inh)
Cc1noc(C)c1CCC(=O)Nc1cc(C(=O)O)ccc1Cl	none (no result: HSF1 activator, HSF1 inh, HSP90 inh)
CCN(c1cccc(C)c1)S(=O)(=O)c1ccc2c(c1)CCCN2C(C)=O	none
CCCC(=O)N1CCC1(C)C(=O)NS(=O)(=O)c1ccccc1 (stereo not given)	none (no result: HSF1 activator, LMP1 NFkB inh, HSF1 inh, HSP90 inh)
COc1cc(CN2C[C@@H](CO)O[C@@H](n3cnc4c(NC(C)C)ncnc43)C2)cc(OC)c1OC	none (no result: HSF1 activator, LMP1 NFkB inh, HSF1 inh, HSP90 inh)
CCc1ccc2[nH]c(=O)c(CN(Cc3ccccc3)C(=O)Nc3ccccc3OC)cc2c1	TROY signal inh 55
Cc1cc(=S)[nH]c2ccccc12	LMP1 NFkB inh 63
O=C(NC(Nc1ncc(S(=O)(=O)c2ccc([N+](=O)[O-])cc2)s1)(C(F)(F)F)C(F)(F)F)c1ccc(Cl)cc1	TROY signal inh 53.0
COc1ccc(-c2csc(NC(C)c3nc4cc(Cl)c(N5CCCCC5)cc4n3CCOCCO)n2)cc1 (stereo not given)	none (no result: HSP90 inh)
O=c1[nH]n(-c2ccc(F)cc2)c2ncccc12	none
O=C(CSc1cccc[n+]1[O-])c1cc(Cl)ccc1Cl	HSF1 activator 170
N#C/C(N=Nc1ccccc1O)=N\Nc1ccccc1O	TWEAK-Fn14 inh 88 (no result: HSP90 inh)
O=C(Nc1ccc(N2CCOCC2)c(Cl)c1)c1ccc([N+](=O)[O-])o1	HSF1 activator 140.6
COc1ccc(-c2cc(C(=O)NC3CC3)c3ccccc3n2)cc1	none
CC1=NN(C(=S)Nc2ccccc2)C(C)(C)C1	none
O=C(N/N=C/C(Br)=C/c1ccccc1)c1ccncc1	none
CC1CCN(CCCNS(=O)(=O)c2cc(Br)cc3c2N(C(=O)C2CC2)CC3)CC1	TWEAK-Fn14 inh 73
O=C(NCCc1ccccc1)c1cccc(Br)c1	HSF1 activator 65

Compound activity (PubChem)
